This is an account of results in the supplement of paper PMC10037445.

In all, about 2,900 compounds were measured (“NF-kB SEAP reporter activity, fold change vs agonist alone”: median about 0.99, highest 2% from about 2.6 on). The list comes from a sample in which the highest values are over-represented; it also holds similar structures and randomly drawn compounds.

For assay [1], the system named is RAW-Dual. The experiment in a line: NF-kB SEAP reporter activity, fold change vs agonist alone; cytotoxicity flag (confluency mask): not cytotoxic; higher = enhanced NF-kB activity. In a few lines:
(§1)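 RAW-Dual macrophages were seeded in DMEM at 50,000 cells/well in 384-well plates, given 50 nL of library stock by pin tool, and given a PRR agonist 1 h later. Plates were held at 37 °C, 5% CO2 for 20 hours, after which supernatant was read for IRF by QuantiLuc luminescence and for NF-κB by QuantiBlue absorbance at 620 nm. Reporter activity is expressed as fold change over wells that received agonist alone. A well was called cytotoxic when IncuCyte confluency fell below 70% of agonist controls in both mask sets.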

The test system of assay [2] is RAW-Dual. The experiment in a line: NF-kB SEAP reporter activity, fold change vs agonist alone; higher = enhanced NF-kB activity. As to conditions: library stock concentration (final ~1000-fold dilution): 10 mM. An outline of the steps: as §1
For assay [3], the system named is RAW-Dual. Nature of the assay: NF-kB SEAP reporter activity, fold change vs agonist alone; cytotoxicity flag (confluency mask): cytotoxic (confluency <70% of control); higher = enhanced NF-kB activity. An outline of the steps:
as §1

[4] abbreviates: agonist: ODN 1826 (TLR9) 0.5 ug/mL.
Where [5] appears, read: agonist: Pam2CSK4 (TLR2/6) 0.1 ug/mL.
Where [6] appears, read: agonist: Pam3CSK4 (TLR2/1) 0.1 ug/mL.
Setting [7] is: cytotoxicity flag (confluency mask): not cytotoxic, agonist: Imiquimod (TLR7) […].
Setting [8] is: cytotoxicity flag (confluency mask): not cytotoxic, agonist: MPLA (TLR4) […].

Regarding `CC(C)(C)NC(=O)C1CN(Cc2cccnc2)CCN1CC(O)CC(Cc1ccccc1)C(=O)NC1c2ccccc2CC1O.O=S(=O)(O)O` (centres undefined) (library stock concentration (final ~1000-fold dilution): 10 mM), the “NF-kB SEAP reporter activity” value in the assay with RAW-Dual [1] (agonist: LPS (TLR4) 0.1 ug/mL) came to 1.3; with RAW-Dual [1] (setting [4]), 1.15; in the assay on RAW-Dual [1] (setting [5]), 1.2; in the assay with RAW-Dual [1] (setting [6]), 1.34.
As for `CC(C)(C)NC(=O)C1CN(Cc2cccnc2)CCN1CC(O)CC(Cc1ccccc1)C(=O)NC1c2ccccc2CC1O.O=S(=O)(O)O` (centres undefined), the figures for the “NF-kB SEAP reporter activity” value in the assay with RAW-Dual [2] (setting [7]) and in the assay on RAW-Dual [2] (setting [8]) were 1.07 and 1.21, respectively.
The matching figures for `CS(=O)(=O)O.Cc1c(O)cccc1C(=O)NC(CSc1ccccc1)C(O)CN1CC2CCCCC2CC1C(=O)NC(C)(C)C` (centres undefined): 2.13 and 2.22.
The matching figures for `C=C(C)C(=O)Nc1cccc(-c2ncnc3[nH]cc(C(=O)OCC)c23)c1`: 1.01 and 1.18.
In the case of `C=C(C)C(=O)Nc1cccc(-c2ncnc3[nH]cc(C(=O)OCC)c23)c1` (library stock concentration (final ~1000-fold dilution): 10 mM), the “NF-kB SEAP reporter activity” value is 1.36 in the assay on RAW-Dual [1] (agonist: LPS (TLR4) 0.1 ug/mL), 1.14 in the assay on RAW-Dual [1] (setting [4]), 1.44 in the assay with RAW-Dual [1] (setting [5]) and 1.27 with RAW-Dual [1] (setting [6]).
Taken in the same sequence, the figures for `C=C1C(=O)OC2/C=C(\C)CC/C=C(\C)CCC12` (centres undefined) (library stock concentration (final ~1000-fold dilution): 10 mM) were 0.231, 0.213, 0.153 and 0.197.
Turning to `C=C1C(=O)OC2/C=C(\C)CC/C=C(\C)CCC12` (centres undefined), the results for the “NF-kB SEAP reporter activity” value in the assay on RAW-Dual [2] (setting [7]) and with RAW-Dual [2] (setting [8]) were 0.262 and 0.198, respectively.
The matching figures for `CC(=O)ON=C1C(c2c(O)[nH]c3cc(Br)ccc23)=Nc2ccccc21`: 1.07 and 1.48.
Regarding `CC(=O)ON=C1C(c2c(O)[nH]c3cc(Br)ccc23)=Nc2ccccc21` (library stock concentration (final ~1000-fold dilution): 10 mM), the “NF-kB SEAP reporter activity” value is 3.28 in the assay with RAW-Dual [1] (agonist: LPS (TLR4) 0.1 ug/mL), 1.19 in the assay with RAW-Dual [1] (setting [4]), 1.55 in the assay with RAW-Dual [1] (setting [5]) and 1.41 in the assay on RAW-Dual [1] (setting [6]).
For `CCN(CC)CCOC(=O)C(Cc1cccc2ccccc12)CC1CCCO1.O=C(O)C(=O)O` (centres undefined), in the assay on RAW-Dual [2] (setting [8]), the “NF-kB SEAP reporter activity” value was found to be 0.821.
On to `CCN(CC)CCOC(=O)C(Cc1cccc2ccccc12)CC1CCCO1.O=C(O)C(=O)O` (centres undefined) (library stock concentration (final ~1000-fold dilution): 10 mM), for which the “NF-kB SEAP reporter activity” value amounted to 1.08 in the assay on RAW-Dual [1] (agonist: LPS (TLR4) 0.1 ug/mL), 0.731 in the assay with RAW-Dual [1] (setting [4]), 0.761 in the assay with RAW-Dual [1] (setting [5]) and 1.01 in the assay with RAW-Dual [1] (setting [6]).
On to `Nc1nc(NCCNc2ncc(-n3ccnc3)c(-c3ccc(Cl)cc3Cl)n2)ccc1[N+](=O)[O-]`, for which the results for the “NF-kB SEAP reporter activity” value with RAW-Dual [2] (setting [7]) and in the assay on RAW-Dual [2] (setting [8]) were 2.49 and 2.25, respectively.
For the molecule `Nc1nc(NCCNc2ncc(-n3ccnc3)c(-c3ccc(Cl)cc3Cl)n2)ccc1[N+](=O)[O-]` (library stock concentration (final ~1000-fold dilution): 10 mM), the “NF-kB SEAP reporter activity” value is 2.5 in the assay on RAW-Dual [1] (agonist: LPS (TLR4) 0.1 ug/mL), 2.96 with RAW-Dual [1] (setting [4]), 1.46 in the assay on RAW-Dual [1] (setting [5]) and 2.83 in the assay with RAW-Dual [1] (setting [6]).
Consider `Cc1cncc(CN2CCC(=C3c4ccc(Cl)cc4CCc4cccnc43)CC2)c1.O=C(O)/C=C/C(=O)O`, for which the “NF-kB SEAP reporter activity” value in the assay with RAW-Dual [2] (cytotoxicity flag (confluency mask): cytotoxic (confluency <70% of control), agonist: Imiquimod (TLR7) […]) amounted to 1.02; in the assay on RAW-Dual [2] (cytotoxicity flag (confluency mask): cytotoxic (confluency <70% of control), agonist: MPLA (TLR4) […]) it was 0.719.
Take `Cc1cncc(CN2CCC(=C3c4ccc(Cl)cc4CCc4cccnc43)CC2)c1.O=C(O)/C=C/C(=O)O` (library stock concentration (final ~1000-fold dilution): 10 mM): the “NF-kB SEAP reporter activity” value is 0.652 with RAW-Dual [3] (agonist: LPS (TLR4) 0.1 ug/mL), 0.37 in the assay on RAW-Dual [3] (setting [4]), 0.456 in the assay with RAW-Dual [3] (setting [5]) and 0.408 in the assay with RAW-Dual [3] (setting [6]).
Take `CCC1OC(=O)C(C)C(OC2CC(C)(OC)C(O)C(C)O2)C(C)C(OC2OC(C)CC(N(C)C)C2O)C(C)(O)CC(C)CN(C)C(C)C(O)C1(C)O.O.O` (centres undefined) (library stock concentration (final ~1000-fold dilution): 10 mM): the “NF-kB SEAP reporter activity” value in the assay with RAW-Dual [1] (agonist: LPS (TLR4) 0.1 ug/mL) is 1.49; in the assay with RAW-Dual [1] (setting [4]), 0.371; in the assay with RAW-Dual [1] (setting [5]), 0.896; with RAW-Dual [1] (setting [6]), 0.978.
On to `CCC1OC(=O)C(C)C(OC2CC(C)(OC)C(O)C(C)O2)C(C)C(OC2OC(C)CC(N(C)C)C2O)C(C)(O)CC(C)CN(C)C(C)C(O)C1(C)O.O.O` (centres undefined), for which the “NF-kB SEAP reporter activity” value in the assay on RAW-Dual [2] (setting [7]) stood at 0.506; in the assay on RAW-Dual [2] (setting [8]), 1.46.
